# Rows were chosen to be rich in hits. Some 17% of all compounds tested hit in one or more screens of this group.
# HT1080 IDH1KD tx: HT-1080 IDH1 knockdown cell toxicity (counter line). HT-1080 IDH1 knockdown viability, ATP luminescence, 48 h. Potency, µM (top dose mostly 46.1 µM), inactives show at the highest dose activity, negative = toxicity, hits mostly cytotoxic. actives 2% (n = 360,000). AID 686971;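 also: 0% = DMSO wells and -100% = cell-free medium wells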
#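 Viability of IDH1-knockdown HT-1080 fibrosarcoma cells was assessed by CellTiter-Glo after 48 h at 37 °C with titrated compound; concentration-effect curves were classified by fit quality and response size.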
# HT1080-NT tox: kills 2HG-producing HT-1080-NT fibrosarcoma cells; HT-1080-NT fibrosarcoma viability, CellTiter-Glo ATP luminescence, 48 h; Potency, µM (series often up to 46.1 µM), inactives show top-dose activity, negative = less viability, usual class: cytotoxic; actives 1.6% (n = 360,000);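 also: NT is the 2HG producing partner of a matched IDH1 knockdown line; 0% = DMSO-treated cells and -100% = media-only wells without cells; nearly all actives have a fitted effect of over 55% in size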
#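 Viability of the 2HG-overproducing fibrosarcoma line after 48 hours of compound exposure at 37 degrees C was determined by luminescence with CellTiter-Glo, and concentration-effect curves were then fitted and categorized.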
# TDP1 cell noCPT: qHTS for Inhibitors of human tyrosyl-DNA phosphodiesterase 1 (TDP1): qHTS in cells in absence of CPT; DT40 Tdp1-/- hTDP1 cells, no CPT, ATP luminescence, 48 h; Potency, µM (highest dose often 46.2 µM), without a hit: top-dose activity change, negative = growth inhibition, usual class: inhibitors; actives 15% (n = 420,000); AID 686978, 2013; also: % is scaled to controls: 0 for no effect and ±100 for the full control effect; nearly all actives have a fitted effect of over 55% in size
#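 Chicken DT40 Tdp1-/- cells complemented with human TDP1, screened without camptothecin (DMSO vehicle only), 400 cells/well. Compounds pin-transferred, cells incubated at 37 °C for at least 48 hr. Growth read as ATP-dependent luminescence (CellTiter-Glo, 30 min at RT).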
# TDP1 cell CPT: DT40-hTDP1 cell growth loss with CPT | chicken DT40 Tdp1-/-;hTDP1 cells + 20 nM CPT, ATP luminescence, 48 h | Potency, µM (highest dose often 46.2 µM), for inactives: at the highest dose activity change, negative = growth inhibition, usual class: inhibitors | actives 12% (n = 420,000); also: % is scaled to controls: 0 for no effect and ±100 for the full control effect; nearly all actives have a fitted effect of over 55% in size
#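 Chicken DT40 Tdp1-/- cells complemented with human TDP1, 400 cells/well, exposed to compounds plus 20 nM camptothecin for at least 48 h at 37 C; viability read as ATP content by CellTiter-Glo luminescence.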
# HepG2 viability: counter-screen for TGF-b inhibitors: cytotoxicity in HepG2 cells; HepG2 CAGA-GFP viability, ATP luminescence, 18 h; Potency, µM (highest dose often 46.1 µM), inactives show top-dose activity change, negative = cytotoxicity, most hits filed as cytotoxic; actives 0.76% (n = 410,000)
#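 HepG2 CAGA-GFP cells (1000/well, DMEM with 1% FBS) received compound, then TGF-beta at 500 pg/mL final, and were incubated 18 hours at 37 degrees C. Viability was read by CellTiter-Glo luminescence. Media-only wells were set as complete cell-killing and DMSO as no toxicity.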
# TGFb SMAD3 inh: TGF-b pathway inhibition | Potency, µM (doses to about 46.1 µM), for inactives: top-dose activity, negative = inhibition, usual class: inhibitors | actives 1.2% (n = 410,000) | HepG2 CAGA-GFP TGF-b/SMAD3 reporter, GFP fluorescence, 18 h; TGF-beta stimulated, 500 pg/mL final; also: % is scaled to controls: 0 for no effect and ±100 for the full control effect; nearly all actives have a fitted effect of over 65% in size
#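 HEPG2 CAGA-GFP, 1000 cells/well; 2 h settle, 37 C; cpd via pin tool; TGF-b 500 pg/mL final; 18 h, 37 C; GFP imaging ex488/em500-530; %Activity normalised to -TGF-b and +DMSO controls; CRC fit, curve class.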
# * marks the source's active call; other numbers are inactive results; ? = inconclusive; · = no result shown; [ ] = dose if it differs, or a comment. Calls follow the shape of the dose curve; as a rule, active = well fitted curve in the direction sought with a large enough effect; inconclusive = small, poorly fitted or top-dose-only effect, or another doubt; inactive = no such curve, though single readings can be large; an effect the other way counts as inactive or inconclusive. Potency is read from the fitted curve at half-maximal effect.
SMILES,HT1080 IDH1KD tx,HT1080-NT tox,TDP1 cell noCPT,TDP1 cell CPT,HepG2 viability,TGFb SMAD3 inh
COc1ccccc1C(=O)NCCC(=O)NCCc1ccccc1,0%,17%,7%,9%,-1%,3%
Cc1ccn2c(-c3n[nH]c(=S)n3Cc3ccccc3)c(C)nc2c1,-1%,11%,?,-3%,-9%,0%
CCOc1ccc(N2CC(C(=O)Nc3cc(OCC)c(N4CCOCC4)cc3OCC)CC2=O)cc1 (configuration not stated),5%,0%,-4%,-9%,5%,0%
CCCC(O)(c1ccc(Cl)cc1)C(CN1CCOCC1)c1ccccc1 (configuration not stated),3%,13%,?,?,-71%,13µM*
CCOc1ccc(N=C(/C(C(=O)C(=O)N2CCOCC2)=C(\O)c2ccccc2)c2ccccc2)cc1,0%,2%,0%,4%,7%,0%
CCc1ccc(S(=O)(=O)NCCc2csc3nc(-c4ccccc4)nn23)s1,·,·,23µM*,21µM*,-18%,0%
O=C(NCc1cccnc1)c1ccc(NC(=O)c2ccc([N+](=O)[O-])cc2)cc1,15µM*,?,9.2µM*,13µM*,-4%,-15%
COc1ccccc1-c1nc(C#N)c(N2CCN(c3cccc(Cl)c3)CC2)o1,-7%,6%[9.24 µM],?,?,-18%,24%
O=C(NCCN1CCN(c2cccc(Cl)c2)CC1)Nc1ccccc1,-9%,-6%,15µM*,?,-9%,?
CC(C)(C)NC(=O)NC(=O)COC(=O)c1cccc(NS(=O)(=O)c2ccc(F)c(F)c2)c1,-16%,-23%,?,-26%,-7%,0%
Clc1ccc2nc(COc3ccccc3)[nH]c2c1,8.2µM*,13µM*,?,?,-9%,-9%
COCCN(C(=O)C1=COCCO1)c1c(N)n(CC(C)C)c(=O)[nH]c1=O,17%,16%,24%,0%,1%,18%
CCOc1ccc(NC(=O)CSc2oc(-c3cccs3)nc2S(=O)(=O)c2ccc(Cl)cc2)cc1,·,·,13µM*,18µM*,-13%,-6%
CC(=O)NC1=C(N(C)C2CCS(=O)(=O)C2)C(=O)c2ccccc2C1=O (configuration not stated),?,?,9.2µM*,8.2µM*,-97%,?
Nc1nc2ccc(Cl)cc2cc1C(=O)NC1CC1,-12%,-12%,-16%,-9%,·,·
COc1ccc(C(=O)Nc2cccc(-c3cc4ccccc4oc3=O)c2)cc1[N+](=O)[O-],?,16µM*,?,1%,-26%,?
O=C1CSC(=S)N1Cc1cccs1,1%,18%,18µM*,?,-25%,?
Cc1ccc(C(=O)n2c3ccccc3c3ccccc32)cc1,6.5µM*,?,6.5µM*,5.8µM*,-7%,-9%
CC(C)(C)C(=O)OCC1OC(n2cnc(C(N)=O)n2)C(O)C1O (configuration not stated),7%,3%,?,16µM*,4%,3%
CCCNC(=O)CCn1c(-c2ccc(C)cc2)cc(C(=O)OCC)c1C,5%,4%,?,?,-11%,-24%
Clc1ccccc1CNCC1CCC(CNCc2ccccc2Cl)CC1 (configuration not stated),·,·,3µM*,3µM*,·,·
Cn1c(SCc2ccc(Br)cc2)nc2ccccc2c1=O,-25%,-27%,12µM*,?,-2%,?
Cc1cccc(NS(=O)(=O)c2ccc(C(=O)N3CC(C)OC(C)C3)cc2)c1C (configuration not stated),-4%,-7%,?,?,-16%,9%
COc1ccc2ccccc2c1CN1CCN(C(=O)c2ccccc2)CC1,-14%,-27%,15µM*,?,-34%,0%
O=C(COc1ccccc1)N=C1SC2CS(=O)(=O)CC2N1Cc1ccccc1 (configuration not stated),3%,0%,-28%,1%,11%,27%
SMILES,HT1080 IDH1KD tx,HT1080-NT tox,TDP1 cell noCPT,TDP1 cell CPT,HepG2 viability,TGFb SMAD3 inh
COc1ccc(N2CCN(C(=O)CN=C3NS(=O)(=O)C(c4ccc(C)cc4)=C3C)CC2)cc1,2%,11%,-27%,-17%,31%,?
COc1ccccc1NC(=O)c1cc(N)cc(C(=O)Nc2ccccc2OC)c1,1%,-5%,?,23µM*,-16%,0%
CC(C)CN(CCNC(=O)c1cc(=O)[nH]c2ccc(S(=O)(=O)N3CCCCCC3)cc12)CC(C)C,·,·,-6%,-23%,-1%,-13%
CC1CN(C(=O)c2ccc(COc3ccc(C(C)C)cc3)o2)CC(C)O1 (configuration not stated),?,?,21µM*,16µM*,-27%,0%
CC1CN(C(=O)c2ccc(COc3ccc4ccccc4c3)o2)CC(C)O1 (configuration not stated),-14%,0%,?,?,-6%,16%
Cc1nc2ccc(-c3nc4ccc(N)cc4[nH]3)cc2[nH]1,5%,7%,4.1µM*,2.9µM*,-36%,?
COc1ccc(-c2cc3nc(C)n(N)c(=O)c3s2)cc1,5.8µM*,4.1µM*,5.8µM*,5.8µM*,2.8µM*,31%
CCOc1ccccc1/C=N/OCC(=O)NCc1ccc(F)cc1,-12%,-24%,-1%,0%,-24%,-4%
O=C(c1ccco1)N(Cc1cccs1)c1ccc(F)cc1,·,·,-18%,-3%,-8%,-13%
COc1cc2[nH]c3c(N4CCN(c5ccc(Cl)cc5)CC4)ncnc3c2cc1OC,?,?,18µM*,18µM*,-36%,-10%
COc1ccccc1-c1ccc2c(c1)C(C)(Cc1ccc(OC(F)(F)F)cc1)C(=O)N2 (configuration not stated),?,?,?,?,-114%,?
O=C(Nc1nc2ccccc2s1)C1CCCO1 (configuration not stated),1%,1%,-7%,-11%,-15%,-19%
Cc1ccc2nsnc2c1NC(=O)c1ccc(-c2cc(Cl)ccc2Cl)o1,-27%,16µM*,?,?,-56%,?
COC(=O)[C@@]12C[C@@H](CC(=O)N3CCN(C(=O)C4CC4)CC3)C(=O)N(Cc3ccccc3)C1=CCC(C)(C)C2,0%,19%,?,?,·,·
COc1ccc(C(=O)N2CCc3[nH]nc(-c4ccccc4)c3C2)cc1,-14%,-13%,?,-71%,-17%,-6%

# Bioassay records deposited in PubChem by National Center for Advancing Translational Sciences (NCATS).
